# Test results reported in PubChem BioAssay (NCATS).
# Results filed as inconclusive are left out. A call without a number means that no potency is given here. Active and inactive are the calls of the source. Calls come from the whole dose curve; as a rule, active = well fitted curve in the direction sought with a large enough effect; inconclusive = small, poorly fitted or top-dose-only effect, or another doubt; inactive = no such curve, though single readings can be large; an effect the other way counts as inactive or inconclusive.
# Tests used:
# [1] = qHTS of Trypanosoma Brucei Inhibitors: LOPAC Validation (AID 624147)
# Outline: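 ADP (130 uM final) triggers the TbPYK reaction after compound addition; incubation is 45 min at room temperature. Kinase-Glo Plus is then added and luminescence imaged. Normalized data are fitted to concentration-effect curves.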
# [2] = biological target: Glucagon-like peptide 1 receptor (Homo sapiens) (UniProt P43220); assay: qHTS of GLP-1 Receptor Agonists: LOPAC Validation (AID 624148);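 note: higher luminescence signal means agonism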
# Outline: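 HEK293 cells stably co-expressing GLP-1R and a cAMP-responsive luciferase reporter, plated 12 hours before compound, then incubated 4-6 hr at 37 deg C. Luminescence read 12 min after detection reagent.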
# [3] = qHTS of Nrf2 Activators: LOPAC Validation (AID 624149)
# Outline: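 AREc32_Fluc cells, 1000/well in OPTI-MEM with 5% FBS, grown overnight, then exposed to compounds for 24 hr at 37 deg C, 5% CO2. ARE-driven firefly luciferase read by Steady-Glo luminescence after 30 min at RT.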
# [4] = HTS Assay for Allosteric Antagonists of the Human D2 Dopamine Receptor: Hit Validation in HTRF (AID 624455);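 note: stable D1 dopamine receptor cell line scored for blocking the D1 response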
# Outline: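 Hit validation in cells stably expressing the D1 dopamine receptor, run in HTRF format. Compounds were tested for their ability to inhibit the D1-mediated response.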
# [5] = Cytotoxicity counterscreen for NFkB agonists and antagonists (AID 624476); note: potency is the fitted concentration of half-maximal effect
# [6] = qHTS Assay for Identification of Small Molecule Agonists for NFkB Signaling Pathway. (AID 624478)
# Outline: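 NFkB-bla ME-180 cells carry a beta-lactamase reporter. They received compound plus TNF alpha at 10 pM final (its EC50) for 5 h at 37 C. Reporter activity was read as 460/530 nm emission ratio after 2 h LiveBLAzer substrate loading.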
# [7] = Cell Proliferation Assay against the TMD8 Cell Line (AID 651645); conditions: TMD8 DLBCL cell line proliferation/viability; at 46.1 µM (top of the series);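 note: cells exposed to compound for 48 h before reading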
# Outline: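 TMD8 ABC DLBCL cells, 500 per well in phenol red-free RPMI with 5% FBS, were treated with compound by pin transfer and incubated 48 hours at 37C, 5% CO2. Viability was read by CellTiter-Glo luminescence, normalised to DMSO (100%) and 9.2 uM bortezomib (0%).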
# [8] = biological target: Glutaminase kidney isoform, mitochondrial (Homo sapiens) (UniProt O94925); assay: qHTS for Inhibitors of Glutaminase (GLS): LOPAC Validation (AID 624146); note: potency is the fitted concentration of half-maximal effect; nearly all actives have a fitted effect of over 60% in size
# Outline: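 hKGA in 45 mM KH2PO4 pH 8.2, 0.02% Tween-20 with pin-transferred compounds; 1 mM L-glutamine (stock) plus glutamate oxidase/HRP/Amplex Red coupling added. Fluorescence read initially and after 30 min at RT.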
# Chain of Glucagon-like peptide 1 receptor (Homo sapiens) (P43220 whole entry, looked up): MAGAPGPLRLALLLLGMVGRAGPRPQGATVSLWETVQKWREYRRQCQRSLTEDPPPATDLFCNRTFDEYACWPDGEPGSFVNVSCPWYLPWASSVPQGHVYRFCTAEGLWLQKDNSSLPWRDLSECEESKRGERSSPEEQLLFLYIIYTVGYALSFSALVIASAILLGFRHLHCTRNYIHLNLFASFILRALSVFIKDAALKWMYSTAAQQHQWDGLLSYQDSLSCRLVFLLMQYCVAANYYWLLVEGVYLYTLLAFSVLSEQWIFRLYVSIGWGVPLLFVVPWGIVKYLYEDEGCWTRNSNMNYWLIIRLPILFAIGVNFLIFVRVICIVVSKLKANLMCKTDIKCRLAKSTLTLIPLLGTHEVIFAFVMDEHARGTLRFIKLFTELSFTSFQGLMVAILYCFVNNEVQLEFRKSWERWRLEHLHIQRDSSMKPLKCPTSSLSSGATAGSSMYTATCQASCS
# Chain of Glutaminase kidney isoform, mitochondrial (Homo sapiens) (O94925 whole entry, looked up, canonical isoform): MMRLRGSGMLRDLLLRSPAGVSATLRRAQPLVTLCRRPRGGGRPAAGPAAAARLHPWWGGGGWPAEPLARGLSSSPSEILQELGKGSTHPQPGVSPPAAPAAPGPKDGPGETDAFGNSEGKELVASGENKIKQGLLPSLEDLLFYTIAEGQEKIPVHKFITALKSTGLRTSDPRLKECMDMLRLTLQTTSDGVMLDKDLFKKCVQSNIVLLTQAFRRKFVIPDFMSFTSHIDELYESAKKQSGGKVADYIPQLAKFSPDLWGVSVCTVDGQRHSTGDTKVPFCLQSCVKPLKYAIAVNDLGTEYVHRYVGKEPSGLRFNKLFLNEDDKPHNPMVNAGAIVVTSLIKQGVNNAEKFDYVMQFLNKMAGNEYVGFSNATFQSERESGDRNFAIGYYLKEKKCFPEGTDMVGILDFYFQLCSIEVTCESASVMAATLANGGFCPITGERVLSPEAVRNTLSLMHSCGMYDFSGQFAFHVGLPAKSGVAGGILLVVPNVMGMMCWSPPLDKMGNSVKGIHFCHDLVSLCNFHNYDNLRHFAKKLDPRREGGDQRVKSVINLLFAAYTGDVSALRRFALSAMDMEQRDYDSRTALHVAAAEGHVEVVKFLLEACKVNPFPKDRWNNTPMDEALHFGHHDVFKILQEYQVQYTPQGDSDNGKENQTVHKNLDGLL
smiles,measurement,setting,value
CC12C(=O)OC(=O)C1(C)C1CCC2O1 (stereo not drawn),Potency,[1],inactive
same,outcome,[2],inactive
same,outcome,[3],inactive
same,Potency,[4],inactive
C=CCc1cccc(/C=N/NC(=O)CN2CCN(Cc3ccccc3)CC2)c1O,Potency,[5],16.6 µM (active)
same,outcome,[6],inactive
same,viability (% of control),[7],11.3%
O=C(Nc1cccc(C(=O)Nc2ccc(S(=O)(=O)O)c3cc(S(=O)(=O)O)cc(S(=O)(=O)O)c23)c1)Nc1cccc(C(=O)Nc2ccc(S(=O)(=O)O)c3cc(S(=O)(=O)O)cc(S(=O)(=O)O)c23)c1,outcome,[2],inactive
same,outcome,[3],inactive
same,Potency,[4],inactive
Oc1cc2c(cc1O)CN(C(=S)NCCc1ccc(Cl)cc1)CCC2,Potency,[8],2.24 µM (active)
same,outcome,[2],inactive
same,outcome,[3],inactive
same,Potency,[4],inactive
CC(C)NC[C@@H](O)c1ccc(O)c(O)c1,Potency,[1],inactive
same,outcome,[3],inactive
same,Potency,[4],inactive
COc1cc(OC)c(/C=C2/C(=O)Nc3ccccc32)c(OC)c1,Potency,[1],inactive
same,outcome,[2],inactive
same,outcome,[3],inactive
same,Potency,[4],inactive
COc1ccccc1N1CCN(CCCCNS(=O)(=O)c2cccc3c(N(C)C)cccc23)CC1,Potency,[1],inactive
same,outcome,[2],inactive
same,outcome,[3],inactive
same,Potency,[4],inactive
NC(=S)NCCC[C@H](N)C(=O)O,Potency,[1],inactive
same,outcome,[2],inactive
same,outcome,[3],inactive
